Test results from PubChem BioAssay (Tox21).
Records with an inconclusive call do not appear. Entries that show only a call come without a potency. Active and inactive are the calls of the source. Calls come from the whole dose curve; as a rule, active = well fitted inhibition curve with a large enough effect in the repeat runs; inconclusive = weak or mixed curves; inactive = no such curve, though single readings can be large or run the other way.

target: Cytochrome P450 2D6 (Homo sapiens) (UniProt P10635); test: Cytochrome P450 Family 2 Subfamily D Member 6 (CYP2D6) small molecule antagonists: luciferase reporter qHTS assay (AID 1671196); conditions: P450-Glo CYP2D6 enzyme assay, luciferin luminescence, 1 h; series mostly up to 115 µM; note: nearly all actives have a fitted effect of over 50% in size
Sequence (P10635 whole entry, looked up): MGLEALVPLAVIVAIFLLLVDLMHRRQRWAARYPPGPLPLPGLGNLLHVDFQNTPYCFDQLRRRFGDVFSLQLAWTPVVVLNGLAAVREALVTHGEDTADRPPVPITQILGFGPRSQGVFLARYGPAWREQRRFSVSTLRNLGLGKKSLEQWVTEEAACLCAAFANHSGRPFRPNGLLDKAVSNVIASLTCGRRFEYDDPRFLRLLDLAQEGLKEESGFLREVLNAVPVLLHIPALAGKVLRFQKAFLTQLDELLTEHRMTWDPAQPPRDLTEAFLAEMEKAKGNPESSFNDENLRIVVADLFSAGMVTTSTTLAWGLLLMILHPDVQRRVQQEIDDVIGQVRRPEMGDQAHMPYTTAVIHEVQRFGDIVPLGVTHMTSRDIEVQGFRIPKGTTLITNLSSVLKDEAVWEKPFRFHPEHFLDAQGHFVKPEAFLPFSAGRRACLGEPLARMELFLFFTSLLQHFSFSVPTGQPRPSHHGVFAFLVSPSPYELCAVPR
Summary of the method: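 Room-temperature luminescent CYP2D6 activity assay: compound preincubated 10 min with enzyme–substrate mix, NADPH-initiated reaction 1 h, detection reagent 20 min before reading.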
Potency is the fitted concentration of half-maximal effect.

| SMILES | Potency |
| --- | --- |
| Cc1ccccc1N=O | inactive |
| CCCCCOC(=O)CCC | inactive |
| Oc1ccccc1-c1nnco1 | inactive |
| CCOCCOC(=O)/C=C/c1ccc(OC)cc1 | inactive |
| Cc1ccc(S(=O)(=O)O)c(C)c1 | inactive |
| O=C(OCc1ccccc1)C(=O)OCc1ccccc1 | inactive |
| CC(C)N(c1ccccc1)C(C)C | inactive |
| CN(C)C(=O)CNC(=O)Cc1ccccc1 | inactive |
| CCC(C)(CCC(C)C)C(=O)O (stereo unspecified) | 28.3 µM (active) |
| CCOC(=O)[C@H](CCc1ccccc1)N[C@@H](C)C(=O)N1C(=O)N(C)C[C@H]1C(=O)O | inactive |
| O=C1CC(c2ccc(Cl)cc2)CC(=O)N1 | inactive |
| C[C@H](CCC(=O)O)[C@H]1CC[C@H]2[C@@H]3C(=O)C[C@@H]4CC(=O)CC[C@]4(C)[C@H]3CC(=O)[C@]12C | inactive |
| CC1=CCC(C(C)C)=CC1 | inactive |
| CC(=O)Nc1ccc(S(=O)(=O)Nc2ccc([N+](=O)[O-])cc2)cc1 | inactive |
| CC(=O)NCCCCCC(=O)O | inactive |
| COc1cc(N)ccc1C | 12.5 µM (active) |
| CC(S)C(=O)NCC(=O)O (stereo unspecified) | inactive |
| Cc1ccc2ccc(Cl)cc2n1 | inactive |
| CC(C)(C)NC(N)=O | inactive |
| O=C(O)Cc1ccc(Cl)cc1Cl | 31.7 µM (active) |
| O=C(O)c1ccc(Cl)cc1Cl | inactive |
| COP(=O)(OC)OC(c1ccc(Cl)cc1)P(=O)(OC)OC (stereo unspecified) | inactive |
| CCCOC(OCCC)OCCC | inactive |
| CC(CO)c1ccccc1 (stereo unspecified) | inactive |
| CCCCNC1CC(C)(C)NC(C)(C)C1 | 28.3 µM (active) |
| NS(=O)(=O)c1ccc(NC(=O)CCC(=O)O)cc1 | inactive |
